# SRC1 inh: human NCOA1 inhibition; Q15788; HEK293 GAL4-SRC1 luciferase reporter, luminescence; inhibition, % at 3.6 µM; 360,000 tested, 0.12% active; AID 588354;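 active means inhibition above the campaign mean plus 3 SD, with each screening campaign given its own cutoff, cut at about 60% in these data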;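 further: 0% = DMSO treated cells and 100% = gossypol at 36 µM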
# SRC2 inh: human SRC2 (NCOA2) inhibition. 370,000 tested, 0.17% active. AID 651957. HEK293 GAL4-SRC2 luciferase reporter, luminescence. Q15596. inhibition, % at 9 µM;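 active means inhibition above the mean inhibition of all tested compounds plus 3 SD, set per campaign, cut at about 52% in these data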;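 further: 0% = DMSO treated cells and 100% = cells given Gossypol at 36 µM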
# Gli-Sufu block: Gli-Sufu pathway antagonism; 340,000 tested, 0.74% active; Sufu-KO-LIGHT fibroblasts, Gli luciferase reporter luminescence; inhibition, % at 5 µM;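 active means inhibition above about 55%, limit read from the data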;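 further: 0% = DMSO-treated cells and 100% = wells with medium but no cells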
# NCOA3 inh: human NCOA3 inhibition. Q9Y6Q9. HEK293 GAL4-SRC3 luciferase reporter, luminescence. inhibition, % at 3.6 µM. 360,000 tested, 0.17% active;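 active means inhibition above a per-campaign cutoff, the mean of all compounds plus 3 SD, cut at about 60% in these data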;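 further: 0% = DMSO-treated cells and 100% = gossypol-treated cells at 36 µM; higher means less SRC3-driven luciferase light from the GAL4 reporter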
# NR5A2 inv ag: NR5A2 inverse agonism in reporter assay | O00482 | HEK293T StAR-luciferase reporter, LRH-1 transfected, 24 h | inhibition, % at 3.6 µM | 360,000 tested, 0.13% active | AID 602396;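 active means inhibition above the mean inhibition of all tested compounds plus 3 SD, cut at about 73% in these data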;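 further: 0% = DMSO wells and 100% = reporter-only cells lacking LRH-1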
# Target sequence (O00482 whole entry, looked up): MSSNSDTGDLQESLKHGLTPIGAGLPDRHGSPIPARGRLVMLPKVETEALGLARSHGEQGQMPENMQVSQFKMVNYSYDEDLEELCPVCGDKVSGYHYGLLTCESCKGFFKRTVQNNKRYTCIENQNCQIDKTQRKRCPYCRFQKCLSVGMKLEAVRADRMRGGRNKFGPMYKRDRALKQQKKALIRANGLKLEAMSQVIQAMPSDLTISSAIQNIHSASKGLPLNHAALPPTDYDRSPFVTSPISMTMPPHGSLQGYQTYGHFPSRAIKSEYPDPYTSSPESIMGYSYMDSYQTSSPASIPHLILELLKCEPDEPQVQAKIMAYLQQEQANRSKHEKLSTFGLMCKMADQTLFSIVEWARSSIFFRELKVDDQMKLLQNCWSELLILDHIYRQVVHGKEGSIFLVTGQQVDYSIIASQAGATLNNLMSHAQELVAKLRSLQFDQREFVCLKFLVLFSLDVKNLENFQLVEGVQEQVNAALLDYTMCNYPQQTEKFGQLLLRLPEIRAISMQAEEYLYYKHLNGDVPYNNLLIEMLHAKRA
# NR2F2 inh: inhibitors of human COUP-TFII (NR2F2) | 370,000 tested, 0.7% active | AID 686940 | HEK293T NGFI-A luciferase reporter, luminescence | inhibition, % at 8.6 µM | P24468;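 active means inhibition above a per-plate cutoff, mean inhibition of test wells between control levels plus 3 SD, cut at about 38% in these data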;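 further: cells cotransfected with COUP-TFII expression vector driving the NGFI-A reporter; 0% = median of COUP-TF2 test wells and 100% = reporter-only cells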
# Gli-Sufu confirm: confirmation of Gli-SUFU pathway antagonists | inhibition, % at 5 µM | AID 602428 | Sufu-KO-LIGHT cells, Gli luciferase reporter, luminescence | shares compounds with Gli-Sufu block | 2,500 tested, 40% active;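 active means mean inhibition at 5 µM reaching about 45%, limit read from the data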;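 further: plate controls were DMSO-treated cells for no effect and wells lacking cells for full effect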
# Gli cytotox: cytotoxicity counter-screen for Gli-SUFU antagonists | shares compounds with Gli-Sufu block | Sufu-KO-LIGHT cells cytotoxicity, ATP luminescence | cytotoxicity, % at 5 µM | 2,500 tested, 32% active | AID 651994;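 active means mean cytotoxicity at 5 µM above about 25%, limit read from the data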;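 further: cells exposed to compound overnight for roughly 16 to 18 hours; plate controls were DMSO wells with cells for no effect and medium without cells for full effect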
# Wnt3a counter: inhibits Wnt3a reporter, counter-screen for Gli-SUFU antagonists. AID 651995. 2,500 tested, 20% active. Wnt-LIGHT cells, Wnt3a-driven luciferase reporter, luminescence. shares compounds with Gli-Sufu block. inhibition, % at 6.25 µM;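 active means mean inhibition above about 25%, limit read from the data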
# Starred values were filed as active, the others as inactive; · = not tested or not shown. This is a sample that favours compounds with a hit; in the whole collection about 1.3% have one here.
SMILES,SRC1 inh,SRC2 inh,Gli-Sufu block,NCOA3 inh,NR5A2 inv ag,NR2F2 inh,Gli-Sufu confirm,Gli cytotox,Wnt3a counter
COc1ccc(S(=O)(=O)N2CCC(C(N)=O)(N3CCCCC3)CC2)cc1,-16,-10,1,11,15,14,·,·,·
CC(=NNC(=O)c1ccncc1)c1cccc(Br)c1,5,-21,1,-14,6,-3,·,·,·
C=C1C(=O)OC2C=C(CO)C3OC3C3OC3(C)CC(OC(=O)/C(=C/C)COC(C)=O)C12 (stereo not drawn),-116,-39,68*,-67,-11,14,61*,19,57*
Cc1ccc(/C=N/Nc2nncc(-c3ccccc3)n2)o1,-52,-36,-28,-6,-53,-32,·,·,·
CCCCN1C(=O)N2CCc3ccccc3C2CS1(=O)=O (stereo not drawn),·,-25,·,·,·,-29,·,·,·
COc1cc2[nH]c(=O)n(Cc3ccccc3Cl)c(=O)c2cc1OC,17,6,55,16,6,2,31,6,10
COc1ccc(C[N+]2=C(N)NC3=C4CCCCC4n4c(=O)n(-c5ccccc5)c(=O)n4C3C2)c(OC)c1 (stereo not drawn),·,15,·,·,·,1,·,·,·
COc1ccccc1CNS(=O)(=O)c1ccc(-c2cc(C)no2)cc1,-7,35,51,8,27,17,43,57*,-54
Cc1ccc(CSc2ccc3nnc(-c4cccnc4)n3n2)cc1,-5,6,52,-2,-6,-29,14,3,-3
CCN(C(=O)Cn1nnc(-c2ccncc2)n1)c1ccccc1,·,6,·,·,·,16,·,·,·
CC(C)(C)c1ccc(S(=O)(=O)NCC2CCCO2)cc1 (stereo not drawn),11,9,62*,-8,-5,-7,23,3,-38
O=C(Cn1ccc2cc(S(=O)(=O)N3CCCC3)ccc21)NCCc1ccccc1,-1,-4,57*,1,13,11,26,6,-17
CCCCN1CC[C@@H](C)Oc2cc(Br)ccc2S1(=O)=O,·,6,·,·,·,26,·,·,·
COc1ccc(C2(c3ccc(OC(C)=O)cc3OC(C)=O)CC(c3ccccc3)NC(=S)N2)cc1 (stereo not drawn),-21,-23,62*,-28,16,9,10,12,-13
CCCCCC(=O)Nc1sc(C)c(C)c1C#N,-10,-11,66*,0,-28,-30,12,2,-37
Cc1onc(-c2ccc(Cl)cc2)c1-c1ccn(S(=O)(=O)c2ccccc2Cl)n1,·,18,·,·,·,15,·,·,·
O=C1c2ccccc2C(=O)c2c1cccc2-n1nnc2ccccc21,-28,-11,2,14,-9,-20,·,·,·
CN[C@H]1CCc2cc(OC)c(OC)c(OC)c2-c2ccc(N(C)CC(OC)OC)c(=O)cc21,-9,1,5,-7,10,-42,·,·,·
CCN(CC)S(=O)(=O)c1cc(NC(=O)CNc2cccc(S(=O)(=O)N3CCCC3)c2)ccc1C,30,·,72*,3,42,·,66*,31*,19
c1cncc(C(c2nnnn2C2CCCC2)N2CCCC2)c1 (stereo not drawn),5,13,5,-2,-8,-13,·,·,·
COC(=O)[C@]12C[C@H](CC(=O)NCC34CC5CC(CC(C5)C3)C4)C(=O)N(Cc3ccco3)C1=C[C@H](C1CCCC1)O[C@@H]2C,·,-25,·,·,·,7,·,·,·
O=C(C1=C[C@H](c2ccccc2)C[C@H](OCCCCO)O1)N1CCN(Cc2ccccc2)CC1,-2,6,5,0,-2,7,·,·,·
O=C(COC(=O)c1cc(-c2ccc(Cl)s2)nc2ccccc12)NCc1ccco1,-16,-25,-12,7,-24,-3,·,·,·
COc1ccc(C(C(=O)NC2CCCCC2)N(C(=O)CCl)c2ccc(OC)cc2)cc1 (stereo not drawn),-14,·,84*,41,2,·,33,19,-40
Cc1ccc(-n2c(Cc3cccs3)nnc2SCC(=O)Nc2ccc(OCc3ccccc3)cc2)cc1,·,0,·,·,·,4,·,·,·
SMILES,SRC1 inh,SRC2 inh,Gli-Sufu block,NCOA3 inh,NR5A2 inv ag,NR2F2 inh,Gli-Sufu confirm,Gli cytotox,Wnt3a counter
O=C(N/N=C/c1cc(Cl)ccc1O)C(=O)Nc1ccccc1OC(F)(F)C(F)F,37,-2,55*,68*,-13,18,64*,46*,64*
CC(Nn1cnnc1)c1cc(Cl)ccc1O (stereo not drawn),6,2,98*,20,-7,5,19,18,1
O=c1c(N=Nc2ccc(O)cc2)c(-c2ccccc2)[nH]n1-c1ccc([N+](=O)[O-])cc1,1,13,53,-21,22,-14,35,11,67*
O=C(O)Cn1cccc1C(=O)c1ccccc1,-3,·,96*,-1,-3,·,9,4,-15
CCCC(=O)N1CCN(S(=O)(=O)c2cc(Cl)ccc2OC)CC1,0,-21,55*,23,-10,-8,5,11,-3
CCOCCCNC(=O)c1ccc2c(c1)ncn2-c1ccccc1OC,4,-20,61*,2,8,6,11,11,-35
Cc1cc(F)ccc1C(=O)N1CCC(Oc2cccnc2)CC1,·,0,·,·,·,-13,·,·,·
COc1ccc(-n2c(C)cc(C(=O)CN3C(=O)c4ccccc4C3=O)c2C)cc1,-30,-29,96*,-23,-22,-7,-3,10,-41
CC(=O)O/N=C(\N)c1cnn2c(C(F)(F)F)cc(C(F)(F)F)nc12,21,-4,-10,6,4,-5,·,·,·
O=C(NCCc1ccccc1)C1CCC(CNS(=O)(=O)c2ccccc2)CC1 (stereo not drawn),-23,-6,50,4,-13,-6,10,-7,-18
O=C(NCC1(c2ccccc2)CCCC1)C(=O)NCC1(c2ccccc2)CCCC1,6,-9,20,-1,-8,-2,·,·,·
COc1ccc(Nc2c3ccccc3nc3ccccc23)cc1,23,-46,55,12,8,11,56*,31*,-38
O=C(NCc1cc2ccccc2[nH]1)C1CCC(=O)N(CCCN2CCCC2=O)C1 (stereo not drawn),-11,-12,59*,-9,-9,-13,14,14,-57
COc1ccc(-c2c(C)nc3c(-c4ccc(F)cc4)cnn3c2N)cc1,-54,-31,-9,-61,-31,-42,·,·,·
O=C(Cc1ccc(S(=O)(=O)N2CCOCC2)s1)Oc1ccc(F)cc1,-30,-11,96*,-6,-33,4,9,25,9
C=CCn1c(CCn2c3ccccc3c3ccccc32)n[nH]c1=S,15,17,-4,9,7,6,·,·,·

# Source: PubChem
